EBV gp42 inh: blocks Epstein-Barr virus glycoprotein 42 binding | Q1HVG2 | Fluorescence polarization binding assay, mP read-out | inhibition, % (tested at 21.74 µM) | 220,000 compounds, 0.42% hits; in the data active = inhibition above about 50%
Target sequence (Q1HVG2 whole entry, looked up): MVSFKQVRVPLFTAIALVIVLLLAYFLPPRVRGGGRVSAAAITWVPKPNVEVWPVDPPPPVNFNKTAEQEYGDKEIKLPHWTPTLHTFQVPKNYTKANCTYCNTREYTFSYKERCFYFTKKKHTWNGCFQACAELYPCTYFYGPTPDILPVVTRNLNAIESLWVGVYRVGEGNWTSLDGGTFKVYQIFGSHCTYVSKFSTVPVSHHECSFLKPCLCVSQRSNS
MCL1 BIM primary: disrupts human MCL1 binding to BIM-BH3 peptide; GST-MCL1 / FITC-Bim-BH3 fluorescence polarization; inhibition, % at 10.9 µM; 320,000 compounds, 0.68% hits; AID 2057;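 active = inhibition above the mean inhibition of all tested compounds plus 3 SD, set per campaign, cut at about 40% in these data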;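 also: 0% = DMSO wells and 100% = unlabeled Bim-BH3 peptide control; higher means more loss of mP so more displacement of Bim peptide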
E coli Lon inh: E. coli protease La inhibition. AID 602123. inhibition, % at 7.94 µM. 360,000 compounds, 0.42% hits. purified E. coli Lon protease, fluorescence polarization; in the data active = inhibition above about 13%, passing the limit was not always enough;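 also: 0% = enzyme with probe and DMSO and 100% = no enzyme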
BCLXL inh: inhibitors of human Bcl-xL; AID 2129; inhibition, % at 10.9 µM; Q07817; 320,000 compounds, 0.7% hits; GST-Bcl-xL / FITC-Bim BH3 peptide fluorescence polarization;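 active = inhibition above the mean of all tested compounds plus 3 SD, cutoff set per campaign, cut at about 30% in these data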;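 also: 0% = DMSO wells and 100% = unlabeled Bim-BH3 peptide competitor; inhibitors lower millipolarization by displacing the labeled peptide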
GLD-1 RNA inh: GLD-1-TGE RNA interaction inhibition (C. elegans); purified GLD-1 + fluorescein TGE RNA, fluorescence polarization; 320,000 compounds, 0.44% hits; inhibition, % at 5.96 µM; AID 2280;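 active = percent inhibition above a per-plate cutoff, the plate mean of test compounds plus 3 SD, cut at about 30% in these data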;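 also: 0% = DMSO wells with GLD-1 and probe and 100% = wells lacking GLD-1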
MEX-5 binding: C. elegans MEX-5 TCR-2 RNA binding activity | Q9XUB2 | MEX-5/FITC-TCR2 RNA binding, fluorescence polarization; stronger effect = lower value | activity score (negative = inhibition of binding), % at 10 µM | 300,000 compounds, 0.38% hits;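 active = inhibition past about -25% in most replicates, and total fluorescence under double the plate's negative control median, limit read from the data; inconclusive = replicates evenly split on the limit, or fluorescence at least double controls; inactive = too little inhibition in most replicates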;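 also: 0% = DMSO and -100% = 5 µM competing unlabeled TCR2 RNA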
Target sequence (Q9XUB2 whole entry, looked up): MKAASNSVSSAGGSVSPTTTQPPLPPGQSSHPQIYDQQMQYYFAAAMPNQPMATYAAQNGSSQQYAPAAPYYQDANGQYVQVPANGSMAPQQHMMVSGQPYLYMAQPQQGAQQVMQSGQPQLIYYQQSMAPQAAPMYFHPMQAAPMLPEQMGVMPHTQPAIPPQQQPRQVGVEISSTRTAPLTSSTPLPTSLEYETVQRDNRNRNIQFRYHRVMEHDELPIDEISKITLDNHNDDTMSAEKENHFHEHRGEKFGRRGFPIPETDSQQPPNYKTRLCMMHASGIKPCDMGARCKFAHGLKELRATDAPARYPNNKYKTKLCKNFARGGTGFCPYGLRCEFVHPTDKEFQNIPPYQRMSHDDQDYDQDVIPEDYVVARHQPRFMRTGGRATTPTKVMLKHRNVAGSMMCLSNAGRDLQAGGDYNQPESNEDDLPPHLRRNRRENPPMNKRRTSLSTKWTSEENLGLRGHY
BCLXL inh confirm: counter-screen for MCL1 inhibitors: confirmation of human Bcl-xL inhibitors | shares compounds with MCL1 BIM primary | GST-Bcl-xL / FITC-Bim BH3 peptide FP binding | inhibition, % at 10.9 µM | 1,700 compounds, 54% hits | AID 2166;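 active = inhibition above a cutoff equal to the mean inhibition of all tested compounds plus 3 SD, cut at about 30% in these data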;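 also: 0% = DMSO wells and 100% = unlabeled Bim BH3 control peptide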
MCL1 inh confirm: confirmation of human MCL1 and BIM-BH3 interaction inhibitors; shares compounds with MCL1 BIM primary; GST-MCL1 / FITC-Bim-BH3 fluorescence polarization; inhibition, % at 10.9 µM; 1,700 compounds, 61% hits; AID 2168;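 active = inhibition above the average of all tested compounds plus 3 SD, cut at about 40% in these data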;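 also: 0% = DMSO wells and 100% = unlabeled Bim-BH3 control peptide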
* marks the source's active call; other numbers are inactive results; ? = inconclusive; · = no result shown; + = active, no number. In the library only some 1.5% were active in any assay of this set; here they are far more common.

SMILES | EBV gp42 inh | MCL1 BIM primary | E coli Lon inh | BCLXL inh | GLD-1 RNA inh | MEX-5 binding | BCLXL inh confirm | MCL1 inh confirm
Cc1ccc2c(c1)N(CC(=O)Nc1ccccc1F)C(=O)C(C)O2 (configuration not stated) | · | · | -5.6 | · | · | · | · | ·
CC(=O)c1c(C)oc2ccc(NS(=O)(=O)c3ccc(C)cc3)cc12 | · | -1.7 | 2.5 | -0.6 | 1.9 | -3.0 | · | ·
O=C(O)c1ccc(-n2cccc2/C=C2/SC(=O)N(CC(=O)N3CCCC3)C2=O)cc1 | · | 54.6* | -5.7 | 14.2 | 1.3 | -21.1 | 18.5 | 49.9*
COC1CCN(Cc2c(C(=O)N3CCN(C4CCCCC4)CC3)nc3ccccn23)CC1 | · | 49.4* | 8.1 | 43.3* | 24.5 | -4.0 | 15.9 | 14.6
O=C1CCCC(O)=C1N=Nc1ccc(C(=O)O)cc1 | 4.0 | 41.4* | -2.4 | 8.0 | -1.8 | -26.3* | 3.6 | 8.8
COc1ccccc1OCC(=O)Nc1sc2c(c1C(N)=O)CCC2 | · | · | -9.9 | · | -1.2 | · | · | ·
O=C1C=C(Nc2ccccc2C(=O)O)c2ccccc2C1=O | -0.2 | 24.9 | 2.5 | 19.9 | -1.8 | -3.8 | · | ·
COc1ccccc1NS(=O)(=O)c1ccc(N/N=C/c2ccccc2OCC(=O)O)c([N+](=O)[O-])c1 | 5.9 | 140.6* | 8.9 | 135.8* | 94.2* | 2.2 | 184.5* | +
C=CCn1c(SCC(=O)Nc2ccc3c(c2)CCC3)nc2ccccc2c1=O | -4.0 | + | 4.2 | -1.0 | 1.9 | -1.5 | 5.7 | 14.6
O=c1cc2oc3cc(O)c(O)cc3c(-c3ccccc3[N+](=O)[O-])c-2cc1O | · | 86.5* | 2.9 | 31.0* | 8.4 | -10.7 | 61.6* | 103.5*
N#Cc1c(-c2ccc(Cl)cc2)cc(-c2cccs2)nc1SCC(=O)O | · | 72.5* | 0.8 | 49.7* | 2.9 | 1.9 | 36.8* | 53.0*
ON(CCc1ccccn1)Cc1ccccc1 | · | · | 1.1 | · | · | · | · | ·
CCOC(=O)C1(Cc2cccc(Cl)c2)CCCN(C(=O)c2c(CC)noc2C)C1 (configuration not stated) | · | 42.1* | 0.0 | 6.3 | 4.2 | 0.6 | 4.1 | 1.3
COc1ccc(CCNc2c(N)n(Cc3ccccc3)c(=O)[nH]c2=O)cc1OC | 43.4 | 96.1* | -0.5 | 70.9* | 78.6* | -19.2 | 74.3* | 84.7*
O=C1S/C(=C/c2ccccc2)C(=O)N1CC(O)Cn1c2ccccc2c2ccccc21 (configuration not stated) | 8.1 | -1.6 | -5.7 | -1.8 | -1.2 | 2.4 | · | ·
CCC1CCCCN1C(=O)COC(=O)c1cc(C)nc2ccccc12 (configuration not stated) | · | 2.6 | -8.0 | 1.3 | -0.2 | · | · | ·
Cc1c(Cl)sn(-c2ccc(Cl)cc2)c1=O | -21.7 | · | 6.9 | · | · | · | · | ·
O=C(O)c1ccc(Nc2ccc([N+](=O)[O-])c3nonc23)cc1 | · | · | 5.9 | · | · | 5.2 | · | ·
CN(C)C=Nc1c(Br)cc(Br)c2nonc12 | 0.7 | 69.0* | -88.3 | 91.5* | -6.7 | ? | 90.2* | 115.5*
COC(=O)C1CSc2[nH]c(=O)sc2C1c1ccccc1 (configuration not stated) | -1.0 | 118.6* | 19.0 | 106.6* | 84.2* | -56.9* | 88.0* | 109.1*
CC(C)(C)OC(=O)N1CC=C2C(C#N)=C(N)C(C#N)(C#N)[C@H](c3cccnc3)[C@H]2C1 | -3.0 | 66.7* | -13.5 | 53.2* | 36.5* | -28.0* | 45.3* | 47.2*
CC1CN(C(=O)/C=C/c2ccccc2Cl)CC(C)O1 (configuration not stated) | · | 6.5 | -8.8 | 4.8 | 10.2 | -1.3 | · | ·
COc1cc(OC)c(/C=N/NC(=O)c2ccncc2)c(OC)c1 | · | 1.8 | 4.0 | 2.7 | -3.9 | -2.1 | · | ·
COc1cc(/C=C2\CCc3c2nc2ccccc2c3C(=O)O)cc(OC)c1OC | -8.0 | 75.9* | -10.0 | 20.2 | 1.8 | -25.8* | 29.8 | 75.2*
COC(=O)C1=C(C)N(CCCC(=O)O)C(=O)NC1c1cc2c(cc1[N+](=O)[O-])OCO2 (configuration not stated) | -13.8 | 51.7* | 12.9 | 53.5* | 26.9 | -14.6 | 6.4 | 2.3
SMILES | EBV gp42 inh | MCL1 BIM primary | E coli Lon inh | BCLXL inh | GLD-1 RNA inh | MEX-5 binding | BCLXL inh confirm | MCL1 inh confirm
NC(=O)c1c(NC(=O)C2CCCO2)sc2c1CCCCC2 (configuration not stated) | -4.8 | 42.6* | -3.3 | 33.0* | 17.6 | -8.7 | 19.3 | 28.5
O=C(Cc1ccc(S(=O)(=O)N2CCOCC2)s1)Nc1nc2c(s1)CCCC2 | -10.6 | 101.7* | -1.4 | 80.0* | 65.8* | -2.3 | 31.5* | 52.1*
CN(C)C(CNC(=O)c1ccc(C(F)(F)F)cc1)c1ccco1 (configuration not stated) | · | -4.0 | -7.0 | -0.8 | -9.3 | 0.9 | · | ·
O=c1c2c3c(sc2[nH]c(=S)n1Cc1ccco1)CCC3 | 16.4 | 48.5* | 6.0 | 8.2 | -1.7 | 1.1 | 16.7 | 41.2*
O=C(O)c1cc(-c2ccc(/C=C3\NC(=O)N(c4ccccc4)C3=O)o2)ccc1Cl | -2.0 | 30.7 | 0.3 | 22.9 | 8.5 | -10.5 | · | ·
O=C(c1cccs1)N1CCN(S(=O)(=O)c2cccc(Cl)c2Cl)CC1 | · | · | -1.4 | · | · | · | · | ·
Nc1ccc2nc(-c3ccccc3)c(-c3ccccc3)nc2c1 | · | 59.7* | 13.1 | 48.6* | 73.3* | -40.0* | 63.5* | 54.5*
O=C(NCc1ccc2[nH]c3c(c2c1)CCCC3)N1CCOCC1 | 30.7 | 66.5* | · | 64.3* | 40.2* | -13.7 | 52.6* | 72.4*
Cc1ccc(NC(=S)Nc2ccc3nc(-c4ccccn4)c(-c4ccccn4)nc3c2)cc1C | 35.4 | 150.6* | 119.8* | 121.7* | 103.1* | · | 61.1* | 62.0*
C=CCN1C(=O)c2ccc(C(=O)N(C)CC(=O)Nc3ccc(Br)cc3C)cc2C1=O | · | 3.6 | 5.7 | -2.1 | 3.1 | 0.2 | · | ·
COC(=O)C1=C(C)N(C)C(=O)NC1c1cc2c(cc1[N+](=O)[O-])OCO2 (configuration not stated) | 15.3 | 54.0* | 0.3 | 59.5* | 27.8 | -5.8 | 43.6* | 40.0*
O=C1NC[C@@H](Cc2ccc(O)cc2)N(CCc2cc(C(F)(F)F)cc(C(F)(F)F)c2)C1=O | · | · | -3.7 | · | · | · | · | ·
Nc1ccc(C(=O)N2CCN(S(=O)(=O)c3ccc(Cl)s3)CC2)cc1[N+](=O)[O-] | · | -4.1 | -1.0 | -1.7 | 0.7 | -0.7 | · | ·
CN(CC(=O)Nc1cccc(F)c1)C(=O)c1cc(S(=O)(=O)N2CCN(c3ccccc3)CC2)ccc1Cl | · | 1.1 | -1.7 | -2.2 | 0.2 | · | · | ·
N#Cc1c(N2CCCC(O)C2)nc(N)c2c(N)nc3c(c12)CC(=O)N3C12CC3CC(CC(C3)C1)C2 (configuration not stated) | -21.5 | 54.4* | 35.1* | 28.4 | 12.1 | · | 18.2 | 22.3
